# The sample as a whole holds a higher share of hits than the screen did.
# Epigenetic reg: derepresses silenced GFP reporter in murine cells; murine LDR cells, GFP reporter derepression, 30 h; Potency, µM (doses to about 53.9 µM), for the others: at the top dose GFP activation, most hits filed as activators; hit rate 0.2% among 280,000; AID 1865; note: % of control where 0% means no effect; nearly all actives have a fitted effect of over 60% in size
#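 Murine LDR cells carrying a silenced, genomically integrated CMV-driven GFP reporter were exposed to compound for 30 hours at 37 C. After PBS washes, GFP-positive cells (20–120 um objects) were counted by laser-scanning microplate cytometry.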
# HTT cytoprotect: protects HTT-Q103 PC12 cells, measured by ATP; hit rate 0.14% among 230,000; PC12 HTT-Q103 induced, cytoprotection, ATP luminescence, 40 h; Potency, µM (top dose mostly 56.4 µM), without a hit: cytoprotection (ATP increase), actives largely listed as activators; note: % of control where 0% means no effect; nearly all actives have a fitted effect of over 45% in size
#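 Compounds were screened for protection of PC12 cells against cell death after tebufenozide induction (100 nM final) of mutant Huntingtin exon 1 (Q103) fused to GFP.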
# Apoferritin bind: candidate novel general anesthetic via apoferritin binding; hit rate 0.074% among 350,000; Potency, µM (highest dose often 77.5 µM), without a hit: at the top dose activity change, negative = displacement, most hits filed as inhibitors; P02791; apoferritin/1-aminoanthracene competitive binding, fluorescence; note: % is set by controls: 0 for no effect and ±100 for the full control effect; nearly all actives have a fitted effect of over 20% in size
# Target sequence (P02791 2-175 limits assumed): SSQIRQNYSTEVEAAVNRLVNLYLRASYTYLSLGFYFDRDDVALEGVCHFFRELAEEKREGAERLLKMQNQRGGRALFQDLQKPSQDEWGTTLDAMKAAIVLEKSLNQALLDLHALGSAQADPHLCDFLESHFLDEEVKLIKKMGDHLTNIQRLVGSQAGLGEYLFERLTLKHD
#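 Steps: apoferritin (10 uM) was premixed with half-saturated 1-AMA in PBS, compounds were pin-transferred, plates stood 10 min at room temperature, fluorescence was read at 380/535 nm, and curves were fitted with a Hill equation.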
# HTT aggregate: inhibitors of mutant huntingtin aggregate formation in PC12 cells; Potency, µM (doses to about 46.1 µM), inactives show at the highest dose activity change, negative = inhibition, hits mostly inhibitors; hit rate 1.1% among 220,000; PC12 HttQ103-GFP aggregates, Acumen cytometry, 40 h; AID 1688; note: % is set by controls: 0 for no effect and ±100 for the full control effect; nearly all actives have a fitted effect of over 60% in size
#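 Using laser scanning cytometry, GFP-positive aggregates were counted after lysis of PC12 cells induced with 100 nM tebufenozide to express HTT exon 1 Q103–GFP. Compounds were tested in titration.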
# PINK1 expr mod: changes PINK1 expression; PINK1 immunofluorescence, high-content cytometry, 24 h; Potency, µM (top dose mostly 76.6 µM), for the others: at the top dose activation (PINK1 increase), actives largely listed as activators; hit rate 0.2% among 410,000; AID 624263; active = well fitted activation curve with a large enough effect; inconclusive = small, poorly fitted or top-dose-only effect; cell line not stated here; note: % of control where 0% means no effect; nearly all actives have a fitted effect of over 65% in size
#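 A stable cell line was treated with compounds at 5 concentrations for 24 hours, with CCCP as control. PINK1 levels and mitochondrial localization were measured by immunofluorescence with mitochondrial, cell and nuclear markers after fixation, read by laser-scanning cytometry.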
# TSG101-PTAP inh: blocks PTAP/TSG101 interaction to inhibit HIV-1 budding | Q99816 | Potency, µM (highest dose often 115 µM), for inactives: at the top dose activity change, negative = inhibition, hits mostly inhibitors | Fluorescence polarization, FITC-PTAP peptide / Tsg101 binding | 340,000 tested, under 10 active; active = well fitted inhibition curve with a large enough effect in the main read-out, with a control signal flat, not every such curve was filed as active; inconclusive = small, poorly fitted or top-dose-only effect, or effect the other way, or a change in a side signal; inactive = no such curve, though single readings can be large or run the other way; note: % of control where 0% means no effect
# Target sequence (Q99816 whole entry, looked up): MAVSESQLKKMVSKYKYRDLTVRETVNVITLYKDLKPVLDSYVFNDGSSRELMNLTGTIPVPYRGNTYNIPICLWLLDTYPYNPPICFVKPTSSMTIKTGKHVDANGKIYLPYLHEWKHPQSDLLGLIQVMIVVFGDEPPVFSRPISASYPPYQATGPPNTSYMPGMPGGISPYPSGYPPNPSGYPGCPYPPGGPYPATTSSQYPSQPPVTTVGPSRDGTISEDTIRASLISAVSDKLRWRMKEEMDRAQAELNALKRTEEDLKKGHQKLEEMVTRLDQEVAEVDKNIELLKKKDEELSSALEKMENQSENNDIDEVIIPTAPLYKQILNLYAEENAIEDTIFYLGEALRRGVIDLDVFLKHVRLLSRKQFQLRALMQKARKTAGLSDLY
#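 Fluorescence anisotropy tracks displacement of a FITC-tagged PTAP peptide (50 nM) from the Tsg101 binding domain (10 uM), following a 20 min room-temperature incubation at pH 7.5.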
# Starred values were filed as active, the others as inactive; ? = inconclusive; nt = no result shown; ! = not active in a repeat; [ ] = remark or other dose. Unless noted, calls come from the whole dose curve; as a rule, active = well fitted curve in the direction sought with a large enough effect; inconclusive = small, poorly fitted or top-dose-only effect, or another doubt; inactive = no such curve, though single readings can be large; an effect the other way counts as inactive or inconclusive. Potency is the fitted concentration of half-maximal effect.
SMILES,Epigenetic reg,HTT cytoprotect,Apoferritin bind,HTT aggregate,PINK1 expr mod,TSG101-PTAP inh
O=c1cc(Nc2ccc3c(c2)OCCO3)[nH]c(=O)n1C1CCCCC1,-1%,-11%[10 µM],-9%,-31%,21%[38.3 µM],-6%
FC(F)(F)c1nc(N2CCCC2)ncc1-c1nnnn1-c1ccc(Cl)cc1,1%,3.5µM*,?,?,5%,-4%
CCCSc1ncc(Cl)c(C(=O)Nc2sc3c(c2C(=O)NCC)CCCC3)n1,4.5µM*,nt,6%,nt,0%,nt
COc1ccc2c(c1)CCc1cnc(-n3ncc(C(=O)NCc4cc(C)no4)c3C3CC3)nc1-2,nt,nt,nt,nt,0%,nt
CC(=O)Nc1ccccc1-c1nc(CNC(=O)c2cccc(-n3cccn3)c2)c(C)o1,nt,nt,nt,nt,0%,nt
CCOC(=O)c1c(C)[nH]c(C)c1C(=O)CSc1nc2ccccc2c(=O)n1-c1ccc(C)cc1,0%,14%[1.9 µM],10%,?,4%,-2%
COc1ccc(CN2CCOc3ccc(C(O)c4cccnc4)cc3C2)c(OC)c1OC (centres undefined),nt,nt,nt,nt,0%,nt
C=CCc1cccc(/C=N/NC(=O)CNc2ccccc2)c1O,0%,-73%,?,11µM*,13%,-1%
CC(C)c1c(C(=O)NCC(C)(C)N2CCOCC2)cnn1-c1nccc(-c2ccccc2F)n1,nt,nt,nt,nt,0%,nt
Cc1ccc2nc(-c3ccc(NS(=O)(=O)c4ccccc4)cc3)sc2c1,-1%,-7%[10 µM],-12%,-2%,8%,1%
CCNc1ncc2nc(-c3cn(C)c4ccccc34)c(=O)n(Cc3ccc(F)cc3)c2n1,nt,25µM*,nt,nt,?,nt
CCn1nc(C)cc1C(=O)NCC1CCC2(CCN(Cc3ccccc3F)CC2)O1 (centres undefined),nt,nt,nt,nt,1%,nt
O=C(c1nnsc1S(=O)(=O)c1ccc(Cl)cc1)N1CCOCC1,?,-161%,-8%,13µM*,-2%,0%
Cc1ccc2oc(-c3ccccc3)c(C(=O)O)c(=O)c2c1,-1%,-59%,?,10µM*,1%,-1%
COc1ccc2c(c1)-c1nc(-n3ncc(C(=O)NCc4cccnc4)c3C3CC3)ncc1CC2,nt,nt,nt,nt,0%,nt
CCCCCCCCCCCCCCCCCC(=O)NCCc1ccc(O)c(O)c1,11µM*,-11%,-1%,nt,nt,nt
O=C1c2ccc(Oc3ccc4c(c3)C(=O)N(CCCO)C4=O)cc2C(=O)N1CCCO,0%,0%,4%,5.6µM*,-4%,-2%
O=C1C(=Cc2cccn2-c2ccccc2)C(=O)c2ccccc21,11µM*,nt,2%,-11%,?,0%
CCN(CC)c1ccc(/C=N/N2C(=O)c3ccccc3C2=O)cc1,3%,nt,?,10%,0%,1%
Cc1cccc(C)c1NC1=NC2(CCCCC2)N=C(N)N1,-1%,0.63µM*,-5%,nt,nt,-3%
Cc1ccc(OCCCn2ccnc2)cc1C,-2%,11%,18µM*,?,0%,6%
NC1=NS(=O)(=O)NC1c1ccc(F)cc1 (centres undefined),-1%,3.5µM*,2%,-3%,0%,-2%
Cc1c(N=C2N=C(NC(=O)c3ccc(F)cc3)c3ccccc32)c(=O)n(-c2ccccc2)n1C,9%,18%[10 µM],-7%,4%,40µM*,?
CCN(CCCN(C)C)c1ccc(/C=C/c2ccnc3ccccc23)cc1,nt,nt,nt,nt,1%,nt
Cn1cc([N+](=O)[O-])c(C(=O)Nc2ccc(C3CCCCC3)cc2)n1,0%,12%[10 µM],7.9µM*,23%[9.22 µM],-1%,1%
SMILES,Epigenetic reg,HTT cytoprotect,Apoferritin bind,HTT aggregate,PINK1 expr mod,TSG101-PTAP inh
COc1ccccc1NS(=O)(=O)c1cc(NC(=O)c2ccc(Cl)nc2)ccc1Cl,2%,33%[10 µM],5%,25µM*,?,1%
COc1ccc2c(c1)-c1nc(-n3ncc(C(=O)NC(C)(C)CO)c3C3CC3)ncc1CC2,nt,nt,nt,nt,-1%,nt
Cn1c(-c2nonc2N)nc2ccccc21,nt,nt,-5%,nt,-1%,-7%
C/C(=N\N=C(N)N)c1cccc(Cl)c1,1%,-183%,-9%,5µM*,1%,1%
Cc1cc(-c2ccccc2)nc(N/N=C/c2ccc([N+](=O)[O-])cc2)n1,1%,nt,-11%,0.028µM*,10%,0%
CN(CC(=O)N1CCCCC1)S(=O)(=O)c1cccc2cccnc12,0%,-6%[10 µM],-2%,-8%,2%,-2%
Cc1cccc2cc(CN(CC3CCCO3)C(=O)c3cccc(F)c3)c(N(C)C)nc12 (centres undefined),nt,nt,nt,nt,0%,nt
Cc1nc2c(-c3ccc(Cl)cc3)c(C)[nH]n2c(=O)c1Cc1ccccc1,0%,-123%,-3%,10µM*,35µM*,1%
CN1CCc2c(sc(NC(=O)CSc3ccc(F)cc3)c2-c2nc3ccccc3s2)C1,3.2µM*,nt,-9%,nt,?,nt
CC(CN(C)C)CN1c2ccccc2CCc2ccccc21 (centres undefined),0%,1µM*!,-6%,0%[9.22 µM],1%,0%
O=C(CN1CCCCCC1)NCC1CCCO1 (centres undefined),1%,2.2µM*,-2%,17%[9.22 µM],-1%,5%
Cc1ccc(OCC(=O)NC(=S)Nc2ccccn2)c(Br)c1,nt,nt,-14%,nt,8%,2%
CC1(C)CC(=O)C(CS(=O)(=O)c2ccccc2)=C(O)C1,nt,nt,32µM*,nt,0%,-2%
CC1(C)C(=O)OC(C(=O)c2ccc(Cl)cc2)C(C)(C)C1=O (centres undefined),0%,11%[10 µM],?,-5%,0%,-1%
COc1cc2c(NC3CCN(C)CC3)nc(N3CCN(C)CC3)nc2cc1OCCCN(C)C,nt,nt,nt,nt,0%,nt
O=C1C2C3C=CC(C3)C2C(=O)N1/N=C/c1ccc(-c2ccccc2[N+](=O)[O-])o1 (centres undefined),-1%,-46%[0.074 µM],-3%,2%,4%,-3%
O=C(Nc1ccccc1)Nc1ccc(S(=O)(=O)N2CCCCC2)cc1,-14%,11%[10 µM],-14%,13µM*,10%,-3%
CCOC(=O)c1c(NC(=O)c2cc(-c3cccc(OC)c3)on2)sc2c1CCCC2,-1%,nt,3%,nt,-1%,nt
CC(O)(COc1ccccc1)c1ccc2c(c1)CN(Cc1cccnc1)CCO2 (centres undefined),nt,nt,nt,nt,0%,nt
COc1c(-c2coc3cc4c(cc3c2=O)CC(O)C(C)(C)O4)ccc2c1C=CC(C)(C)O2 (centres undefined),-1%,-357%,?,nt,nt,nt
COc1ccc(NC(=O)c2sc3nc(-c4cccnc4)ccc3c2N)cc1OC,7.1µM*,-1%[10 µM],3%,8%[9.22 µM],2%,?
COc1cc([C@@H]2[C@H]3CN(C)CC=C3C(C#N)=C(N)C2(C#N)C#N)cc2c1OCO2,0%,17%[10 µM],1%,27%,18µM*,-4%
